In the supplement of paper PMC10127200:
Where a name gives a salt, the structure may show the parent alone.

Tests used:
Assay in all cases: Euclidean distance of Cell Painting phenotypic profile (signed KS, 77 features) to DMSO centroid (dimensionless distance); 5 or 10 uM (library dependent); higher = stronger phenotypic change vs DMSO (phenoactivity)
Settings in all cases: 48 h
[1] = system: 786-O
Procedure, shortened: (§1)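 Stained cells were imaged confocally at 20X with 9 fields per well, after 48 h of exposure to library compounds at 10 or 5 uM (set by library; 0.1% DMSO final). The cells were five cancer lines and a healthy fibroblast line. From the images, Harmony extracted 77 features, each expressed as a signed Kolmogorov-Smirnov statistic relative to same-plate vehicle wells. Phenoactivity is measured as Euclidean distance to the median vehicle profile, using plate-position-corrected, correlation-weighted profiles averaged across replicates at the top dose.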

[2] = system: A549
Procedure, shortened: as §1

[3] = system: DU145
Procedure, shortened: as §1

[4] = system: FB
Procedure, shortened: as §1

[5] = system: HEPG2
Procedure, shortened: as §1

[6] = system: OVCAR4
Procedure, shortened: as §1

Molecule `COc1ccc(OC)c(C(O)CNC(=O)CN)c1` (centres undefined) [Midodrine] has an Euclidean distance [1] of 0.905, an Euclidean distance [2] of 1.21 and an Euclidean distance [3] of 0.468. The Euclidean distance [4] was 0.683, the Euclidean distance [5] was 0.342 and the Euclidean distance [6] was 0.78.
`CN1CCN(c2ccc(OC(F)(F)F)c(Nc3ncc4c(n3)-c3c(c(C(N)=O)nn3CCO)CC4)c2)CC1` gave an Euclidean distance [1] of 2.75, an Euclidean distance [2] of 4.08 and an Euclidean distance [3] of 3.85. It also gave an Euclidean distance [4] of 3.73, an Euclidean distance [5] of 2.82 and an Euclidean distance [6] of 3.67.
`O=[N+]([O-])c1ccc(O)c2ncccc12` [Nitroxoline] showed an Euclidean distance [1] of 2.71, an Euclidean distance [2] of 2.74 and an Euclidean distance [3] of 1.76. For the same molecule, the Euclidean distance [4] was 1.94, the Euclidean distance [5] was 1.71 and the Euclidean distance [6] was 2.24.
`O=C(COc1ccc(Cl)cc1)N1CCN(Cc2ccc3c(c2)OCO3)CC1` [Fipexide hydrochloride] showed an Euclidean distance [1] of 1.78, an Euclidean distance [2] of 1.13 and an Euclidean distance [3] of 1.39. The Euclidean distance [4] was 1.08, the Euclidean distance [5] was 0.573 and the Euclidean distance [6] was 1.32.
`CS(=O)(=O)c1cccc(C[C@H](NC(=O)c2c(Cl)cc3c(c2Cl)CCN(C(=O)c2ccc4ccoc4c2)C3)C(=O)O)c1` [Lifitegrast] gave an Euclidean distance [1] of 1.08, an Euclidean distance [2] of 0.823 and an Euclidean distance [3] of 1.53. The Euclidean distance [4] was 1.16, the Euclidean distance [5] was 0.431 and the Euclidean distance [6] was 1.27.
For `Cc1csc(-c2nnc(Nc3ccc(Oc4ncccc4-c4ccnc(N)n4)cc3)c3ccccc23)c1`, the Euclidean distance [1] was 3.06, the Euclidean distance [2] was 3.22 and the Euclidean distance [3] was 2.83. For the same molecule, the Euclidean distance [4] was 2.44, the Euclidean distance [5] was 2.61 and the Euclidean distance [6] was 3.01.
Molecule `CCCCOc1cc(C(=O)NCCN(CC)CC)c2ccccc2n1` [Dibucaine HCl] has an Euclidean distance [1] of 1.45, an Euclidean distance [2] of 1.68 and an Euclidean distance [3] of 1.23. It also gave an Euclidean distance [4] of 1.07, an Euclidean distance [5] of 1.52 and an Euclidean distance [6] of 1.07.
`CCOC(=O)c1ccc(N)cc1` [Benzocaine hydrochloride] gave an Euclidean distance [1] of 0.675, an Euclidean distance [2] of 0.334 and an Euclidean distance [3] of 0.563. The Euclidean distance [4] was 0.896, the Euclidean distance [5] was 0.264 and the Euclidean distance [6] was 0.998.
`CC(C)c1noc(N2CCC(COc3ccc(-c4ccc(S(C)(=O)=O)cc4)nc3)CC2)n1` showed an Euclidean distance [1] of 1.17, an Euclidean distance [2] of 1.53 and an Euclidean distance [3] of 0.872. It also gave an Euclidean distance [4] of 0.701, an Euclidean distance [5] of 0.585 and an Euclidean distance [6] of 0.984.
`OCCN1C[C@H](O)[C@@H](O)[C@H](O)[C@H]1CO` [Miglitol] gave an Euclidean distance [1] of 1.4, an Euclidean distance [2] of 0.649 and an Euclidean distance [3] of 1.16. For the same molecule, the Euclidean distance [4] was 0.979, the Euclidean distance [5] was 0.675 and the Euclidean distance [6] was 1.27.
`CCCN(CCC)CCc1cccc2c1CC(=O)N2` [Ropinirole HCl] gave an Euclidean distance [1] of 1.32, an Euclidean distance [2] of 1.01 and an Euclidean distance [3] of 0.736. The Euclidean distance [4] was 1.3, the Euclidean distance [5] was 0.483 and the Euclidean distance [6] was 1.2.
With `O=C(O)Cn1nnc(-c2cc(N3CCC(Oc4cc(F)ccc4Br)CC3)no2)n1` the Euclidean distance [1] was 0.964, the Euclidean distance [2] was 1.38 and the Euclidean distance [3] was 0.83. The Euclidean distance [4] was 0.907, the Euclidean distance [5] was 2.08 and the Euclidean distance [6] was 0.751.
`Cn1c(Cn2ccc(C(F)(F)F)c(Oc3cc(Cl)cc(C#N)c3)c2=O)n[nH]c1=O` [Doravirine (MK-1439)] was tested, and the Euclidean distance [1] was 1.23, the Euclidean distance [2] was 0.8 and the Euclidean distance [3] was 1.11. The Euclidean distance [4] was 1.13, the Euclidean distance [5] was 0.593 and the Euclidean distance [6] was 0.914.
In the case of `Cc1ccc(S(=O)(=O)c2ccc([N+](=O)[O-])o2)cc1`, the Euclidean distance [1] is reported as 6.48, the Euclidean distance [2] is reported as 1.74 and the Euclidean distance [3] is reported as 3.22. It also gave an Euclidean distance [4] of 5.11, an Euclidean distance [5] of 1.81 and an Euclidean distance [6] of 6.14.
For `Cc1c(N(C)C)c(=O)n(-c2ccccc2)n1C` [Amidopyrine], the Euclidean distance [1] was 1.3, the Euclidean distance [2] was 0.92 and the Euclidean distance [3] was 0.804. For the same molecule, the Euclidean distance [4] was 1.15, the Euclidean distance [5] was 1.63 and the Euclidean distance [6] was 1.17.
With `NC(=O)N1c2ccccc2CC(=O)c2ccccc21` [Oxcarbazepine] the Euclidean distance [1] was 2.18, the Euclidean distance [2] was 1.39 and the Euclidean distance [3] was 1.26. The Euclidean distance [4] was 1.19, the Euclidean distance [5] was 1.13 and the Euclidean distance [6] was 1.57.
Work on `Cc1cc(O)c2c(c1)C(=O)c1cccc(O)c1C2=O` [Chrysophanic Acid] yielded an Euclidean distance [1] of 1.36, an Euclidean distance [2] of 0.646 and an Euclidean distance [3] of 1.3. It also gave an Euclidean distance [4] of 1.64, an Euclidean distance [5] of 1.34 and an Euclidean distance [6] of 1.43.
In the case of `CC(C)NC[C@@H](O)COc1ccc(CC(N)=O)cc1` [(R)-(+)-Atenolol HCl], the Euclidean distance [1] is reported as 0.631, the Euclidean distance [2] is reported as 0.523 and the Euclidean distance [3] is reported as 0.486. It also gave an Euclidean distance [4] of 0.716, an Euclidean distance [5] of 0.626 and an Euclidean distance [6] of 0.511.
`OC[C@H]1O[C@@H](Oc2cc(O)cc(/C=C/c3ccc(O)cc3)c2)[C@H](O)[C@@H](O)[C@@H]1O` [Polydatin] showed an Euclidean distance [1] of 1.21, an Euclidean distance [2] of 2.03 and an Euclidean distance [3] of 1.22. The Euclidean distance [4] was 0.978, the Euclidean distance [5] was 0.886 and the Euclidean distance [6] was 1.3.
Molecule `CC(C)N(CCCNC(=O)Nc1ccc(C(C)(C)C)cc1)C[C@H]1O[C@@H](n2ccc3c(N)ncnc32)[C@H](O)[C@@H]1O` has an Euclidean distance [1] of 1.04, an Euclidean distance [2] of 0.769 and an Euclidean distance [3] of 0.92. The Euclidean distance [4] was 1.18, the Euclidean distance [5] was 0.5 and the Euclidean distance [6] was 0.755.
With `CC(=O)Oc1ccc(C(c2ccc(OC(C)=O)cc2)c2ccccn2)cc1` [Bisacodyl] the Euclidean distance [1] was 1.2, the Euclidean distance [2] was 1.2 and the Euclidean distance [3] was 0.531. The Euclidean distance [4] was 3.08, the Euclidean distance [5] was 0.712 and the Euclidean distance [6] was 1.41.
Molecule `COCCNCc1ccc(-c2cc3nccc(Oc4ccc(NC(=O)C5(C(=O)Nc6ccc(F)cc6)CC5)cc4F)c3s2)nc1` [Sitravatinib (MGCD516)] has an Euclidean distance [1] of 5.08, an Euclidean distance [2] of 4.94 and an Euclidean distance [3] of 5.04. The Euclidean distance [4] was 5.24, the Euclidean distance [5] was 4.74 and the Euclidean distance [6] was 4.64.
Molecule `Nc1ncnc2c1ncn2[C@@H]1O[C@H](CO)[C@@H](O)[C@H]1O` [Adenosine] has an Euclidean distance [1] of 1.13, an Euclidean distance [2] of 2.77 and an Euclidean distance [3] of 1.12. For the same molecule, the Euclidean distance [4] was 0.92, the Euclidean distance [5] was 0.753 and the Euclidean distance [6] was 1.22.
`CN1[C@@H]2CC[C@H]1C[C@@H](OC(c1ccccc1)c1ccccc1)C2` [Benztropine mesylate] gave an Euclidean distance [1] of 1.38, an Euclidean distance [2] of 0.973 and an Euclidean distance [3] of 1.51. For the same molecule, the Euclidean distance [4] was 1.56, the Euclidean distance [5] was 1.19 and the Euclidean distance [6] was 1.21.
Work on `Cc1cc(C#N)cc(C)c1Oc1nc(Nc2ccc(C#N)cc2)nc(N)c1Br` [Etravirine (TMC125)] yielded an Euclidean distance [1] of 1.93, an Euclidean distance [2] of 2.85 and an Euclidean distance [3] of 1.7. For the same molecule, the Euclidean distance [4] was 0.981, the Euclidean distance [5] was 2.06 and the Euclidean distance [6] was 1.73.
In the case of `CS(=O)(=O)CCNCc1ccc(-c2ccc3ncnc(Nc4ccc(OCc5cccc(F)c5)c(Cl)c4)c3c2)o1`, the Euclidean distance [1] is reported as 3.78, the Euclidean distance [2] is reported as 3.57 and the Euclidean distance [3] is reported as 3.75. It also gave an Euclidean distance [4] of 4.09, an Euclidean distance [5] of 4.37 and an Euclidean distance [6] of 3.36.
In the case of `NS(=O)(=O)c1cc2c(cc1Cl)NC(C1CC3C=CC1C3)NS2(=O)=O` (centres undefined) [Cyclothiazide], the Euclidean distance [1] is reported as 1.37, the Euclidean distance [2] is reported as 0.917 and the Euclidean distance [3] is reported as 0.711. The Euclidean distance [4] was 1.07, the Euclidean distance [5] was 0.641 and the Euclidean distance [6] was 2.44.
`CC(C)NCC(O)COc1ccc(CCOCC2CC2)cc1` (centres undefined) [Betaxolol] gave an Euclidean distance [1] of 0.891, an Euclidean distance [2] of 0.384 and an Euclidean distance [3] of 0.799. For the same molecule, the Euclidean distance [4] was 0.967, the Euclidean distance [5] was 1.64 and the Euclidean distance [6] was 1.14.
For `CC(=O)N(O)CCCCCNC(=O)CCC(=O)N(O)CCCCCNC(=O)CCC(=O)N(O)CCCCCN` [Deferoxamine mesylate], the Euclidean distance [1] was 2.45, the Euclidean distance [2] was 2.58 and the Euclidean distance [3] was 6.88. The Euclidean distance [4] was 2.61, the Euclidean distance [5] was 2.02 and the Euclidean distance [6] was 2.86.
